Compound activity (PubChem BioAssay)
Sampled rows, rich in hits. Any-hit rate of the full collection: about 12%.
JMJD2A Tudor inh – JMJD2A Tudor domain (human) inhibition; Potency, µM (highest dose often 114 µM), for the others: at the top dose activity change, negative = inhibition, usual class: inhibitors; 390,000 tested, 4.4% active; AID 504339; O75164; AlphaScreen JMJD2A-Tudor / H3K4me3 peptide binding; further: on the % scale 0 is the no-effect control and ±100 the full control effect; nearly all actives have a fitted effect of over 50% in size
HP1b binding inh – HP1-beta chromodomain-methylated histone interaction inhibition; P83916; AlphaScreen HP1-beta / biotin-H3K9me3 peptide binding; Potency, µM (top dose mostly 114 µM), inactives show at the highest dose activity change, negative = inhibition, usual class: inhibitors; 390,000 tested, 0.56% active; AID 540317; further: nearly all actives have a fitted effect of over 70% in size
Target sequence (P83916 whole entry, looked up): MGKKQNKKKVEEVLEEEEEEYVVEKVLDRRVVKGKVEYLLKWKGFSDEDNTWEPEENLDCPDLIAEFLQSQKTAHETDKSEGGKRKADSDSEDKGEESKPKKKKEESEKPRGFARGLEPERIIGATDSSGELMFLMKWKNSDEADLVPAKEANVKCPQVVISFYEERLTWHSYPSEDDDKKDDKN
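HP1-beta protein (50 nM final) preincubated 30 min at room temperature with biotinylated H3(1-18)K9me3 peptide (50 nM) in PBS pH 7.4, 0.01% Tween-20, then compound added for 30 min. AlphaScreen streptavidin donor/nickel chelate acceptor beads (10 ug/mL final), 30 min dark, luminescence read.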
L3MBTL1 inh – inhibitors of human L3MBTL1. AlphaScreen L3MBTL1–H3K9me1 peptide binding. Potency, µM (top dose mostly 57.1 µM), for the others: at the highest dose activity, negative = inhibition, hits mostly inhibitors. 230,000 tested, 0.66% active. AID 485360; further: on the % scale 0 is the no-effect control and ±100 the full control effect; nearly all actives have a fitted effect of over 60% in size
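L3MBTL1 50 nM + b-AHA-H3(1-15)K9me1 75 nM, 30 min RT; compound added, 30 min RT; streptavidin donor/Ni-chelate acceptor beads 10 ug/mL each final, 30 min RT dark; AlphaScreen read.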
G9a block – G9a (human) methyltransferase inhibition; Q96KQ7; G9a H3K9 monomethylation, AlphaScreen, 2 h; Potency, µM (doses to about 102 µM), for the others: top-dose activity, negative = inhibition, actives largely listed as inhibitors; 350,000 tested, 8.8% active; AID 504332; further: on the % scale 0 is the no-effect control and ±100 the full control effect; nearly all actives have a fitted effect of over 75% in size
Target sequence (Q96KQ7 913-1193 limits assumed): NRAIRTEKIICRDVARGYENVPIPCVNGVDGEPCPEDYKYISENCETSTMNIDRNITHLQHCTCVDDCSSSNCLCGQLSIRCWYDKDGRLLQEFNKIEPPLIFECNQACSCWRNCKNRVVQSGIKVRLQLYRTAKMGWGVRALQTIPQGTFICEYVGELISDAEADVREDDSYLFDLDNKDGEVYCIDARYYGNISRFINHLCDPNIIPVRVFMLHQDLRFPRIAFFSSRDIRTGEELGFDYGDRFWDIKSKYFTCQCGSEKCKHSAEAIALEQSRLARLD
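Quantitative HTS format: methyltransferase activity on a biotin-tagged H3K9 peptide is measured by AlphaScreen, using a rabbit anti-monomethyl-H3K9 antibody with streptavidin donor and anti-IgG acceptor beads. Final levels are 20 nM enzyme, 500 nM peptide, 20 uM SAM; 2 h RT.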
BAZ2B block – inhibitors of human BAZ2B bromodomain | Q9UIF8 | AlphaScreen BAZ2B-H3K14Ac peptide displacement | Potency, µM (highest dose often 114 µM), inactives show at the highest dose activity change, negative = inhibition, usual class: inhibitors | 360,000 tested, 4.4% active; further: on the % scale 0 is the no-effect control and ±100 the full control effect; nearly all actives have a fitted effect of over 60% in size
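BAZ2B 50 nM plus b-H3(5-23)K14Ac 50 nM, PBS pH 7.4/0.01% Tween-20, 30 min RT; compound added (max 110 uM), 30 min RT; streptavidin donor/Ni-chelate acceptor beads 10 ug/mL final, 20 min dark; AlphaScreen read.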
Sfp PPTase inh – Sfp phosphopantetheinyl transferase inhibition; 310,000 tested, 3.5% active; Biochemical Sfp PPTase activity, qHTS; Potency, µM, inactives show largest response in the series, negative = inhibition, usual class: inhibitors; Q9F4F7; AID 1490;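 further: the enzyme is Sfp with the accession as filed and its product quenches rhodamine fluorescence; 0% = enzyme reaction without inhibitor and -100% = no enzyme wells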
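After 15 min at room temperature with compound, 15 nM Sfp received 5 uM rhodamine-CoA plus 12.5 uM BHQ-2-ybbR (50 mM Hepes pH 7.6, 10 mM MgCl2). Rate came from the fluorescence difference over 30 min, ex 525/em 598 nm.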
* marks the source's active call; other numbers are inactive results; ! = a repeat was not active; [ ] = remark or other dose. The call rests on the fitted dose curve; in most records, active means well fitted curve in the direction sought with a large enough effect; inconclusive means small, poorly fitted or top-dose-only effect, or another doubt; inactive means no such curve, though single readings can be large; an effect the other way counts as inactive or inconclusive. Potency means the concentration at half of the fitted maximal effect.

`Cn1ncc(C#N)c1/N=C/N1CCCCCC1` gave JMJD2A Tudor inh -15%, HP1b binding inh 32%, L3MBTL1 inh 3%, G9a block inconclusive, BAZ2B block -2% and Sfp PPTase inh 17%.
Screening COc1ccc(N2CCN(C(=O)CN(c3cccc(OC)c3)S(=O)(=O)c3ccccc3)CC2)cc1 returned JMJD2A Tudor inh inconclusive, HP1b binding inh inconclusive, G9a block 8.9µM*, BAZ2B block inconclusive and Sfp PPTase inh 3%.
`COc1ccc(S(=O)(=O)NCc2ccccn2)cc1NC(=O)c1ccccc1C` gave JMJD2A Tudor inh 1µM*, HP1b binding inh 11%, L3MBTL1 inh -11%, G9a block -35% and BAZ2B block inconclusive.
For COCCNc1nc(-c2ccc(OC)cc2)c(-c2ccc(OC)cc2)s1 the results were JMJD2A Tudor inh inconclusive, HP1b binding inh -3%, L3MBTL1 inh -15%, G9a block inconclusive, BAZ2B block 71µM* and Sfp PPTase inh inconclusive.
For CCC(=O)Nc1nnc(S(=O)(=O)N(C)Cc2ccc(Cl)cc2)s1 the results were JMJD2A Tudor inh -10%, HP1b binding inh 5%, G9a block -8%[59 µM] and BAZ2B block -13%.
Screening COc1cccc(C(=O)c2cn(CC(=O)NCc3ccccc3)c3nc(C)ccc3c2=O)c1 returned JMJD2A Tudor inh inconclusive, HP1b binding inh 61%, G9a block 14%[59 µM] and BAZ2B block 8%.
`CN(C(=S)NC(=O)c1ccc(F)cc1)C1CCCCC1` gave JMJD2A Tudor inh -24%, HP1b binding inh 39%, G9a block 16%, BAZ2B block -26% and Sfp PPTase inh -1%.
Screening Cc1cccc(N(C(=O)c2snc(C(N)=O)c2N)C(C(=O)NCC2CCCO2)c2ccc(N(C)C)cc2)c1C (stereo not drawn) returned JMJD2A Tudor inh -27%, HP1b binding inh -10%, G9a block 50µM*, BAZ2B block 28µM* and Sfp PPTase inh -8%.
Screening CC(=O)Nc1ccc(NC(=O)c2nccnc2C(=O)O)cn1 returned JMJD2A Tudor inh -9%, HP1b binding inh 11%, G9a block 21%, BAZ2B block 50µM* and Sfp PPTase inh -10%.
Cc1ccc(CN2CCCn3nc(C(=O)NCCC(C)C)cc3C2=O)cc1 was read as JMJD2A Tudor inh -30%, HP1b binding inh 22%, G9a block 15%[59 µM] and BAZ2B block -9%.
Cc1ccc(C(=O)N/C(=C\c2cn(S(=O)(=O)N(C)C)c3ccccc23)C(=O)NCCCn2ccnc2)cc1 was read as JMJD2A Tudor inh inconclusive, HP1b binding inh 50µM*!, G9a block -6%, BAZ2B block inconclusive and Sfp PPTase inh 5%.
`CC(=O)Nc1ccc(NC(=O)C(Cc2ccccc2)NS(=O)(=O)c2ccc3c(c2)oc(=O)n3C)cc1` (stereo not drawn) gave JMJD2A Tudor inh 3%, HP1b binding inh 45%, G9a block inconclusive and BAZ2B block -16%.
Nc1n[nH]c(N)c1N=Nc1cccc(C(F)(F)F)c1 was read as JMJD2A Tudor inh inconclusive, HP1b binding inh -1%, G9a block 71µM*, BAZ2B block 40µM* and Sfp PPTase inh 0%.
Cc1cccc(NC(c2nnc(-c3ccccc3)o2)c2ccc(F)cc2Cl)c1C (stereo not drawn) was read as JMJD2A Tudor inh -18%, HP1b binding inh -18%, G9a block 5%[59 µM] and BAZ2B block -7%.
`C(=NN1CCCCCC1)c1cccc2ccccc12` gave JMJD2A Tudor inh 50µM* and HP1b binding inh inconclusive.
For CN(C)c1ccc(/C=N/NC(=O)c2ccccc2Cl)cc1 the results were JMJD2A Tudor inh -31%, HP1b binding inh -7%, L3MBTL1 inh -15%, G9a block 40µM*, BAZ2B block -35% and Sfp PPTase inh 8%.
For O=C(Nc1ccc(C(=O)O)cc1)/C(=C\c1ccco1)NC(=O)c1ccccc1 the results were JMJD2A Tudor inh -13%, HP1b binding inh 29%, L3MBTL1 inh inconclusive, BAZ2B block -26% and Sfp PPTase inh 20µM*.
Screening CCCCN(C(=O)CSc1nnc(-c2ccc(OC)cc2)n1C(C)C)c1c(N)n(Cc2ccccc2)c(=O)[nH]c1=O returned JMJD2A Tudor inh -14%, HP1b binding inh 32%, L3MBTL1 inh -6%, G9a block 10µM*, BAZ2B block -28% and Sfp PPTase inh 16%.
For N#CC1(C#N)C2=C(CCCC2)NC(c2ccccc2)C1(C#N)C#N (stereo not drawn) the results were L3MBTL1 inh -4%, G9a block 18µM*, BAZ2B block 50µM* and Sfp PPTase inh -6%.
Screening Cc1ccc(N2CC(C(=O)NC3CC3)CC2=O)cc1Cl (stereo not drawn) returned JMJD2A Tudor inh 0%, HP1b binding inh 4%, G9a block -7%, BAZ2B block -1% and Sfp PPTase inh 23%.
Screening CN(C)S(=O)(=O)c1cccc(-c2nnc(SCCNCCO)n2-c2ccc(F)cc2)c1 returned JMJD2A Tudor inh 50µM*, HP1b binding inh 21%, L3MBTL1 inh 40%, G9a block inconclusive, BAZ2B block 79µM* and Sfp PPTase inh -17%.
Cc1ccc(-n2cc(CNCCCN3CCCC3=O)c(-c3ccc(F)cc3)n2)cc1 was read as JMJD2A Tudor inh -15%, HP1b binding inh 27%, L3MBTL1 inh 7%, BAZ2B block -2% and Sfp PPTase inh -1%.
`COc1ccc(OC)c(C2C=C(C34CC5CC(CC(C5)C3)C4)NC(=S)N2)c1` (stereo not drawn) gave JMJD2A Tudor inh inconclusive, HP1b binding inh inconclusive, L3MBTL1 inh -30%, G9a block inconclusive, BAZ2B block 32µM* and Sfp PPTase inh -8%.
NNc1nc2sc3c(c2c(=O)n1-c1ccccc1)CCCC3 was read as JMJD2A Tudor inh -27%, HP1b binding inh 6%, L3MBTL1 inh 1%, G9a block 50µM*, BAZ2B block -6% and Sfp PPTase inh 4%.
`COc1ccc(CN2CCCN(C)CC2)c(OC)c1C` gave JMJD2A Tudor inh 8.9µM*, HP1b binding inh inconclusive, L3MBTL1 inh -6%, BAZ2B block inconclusive and Sfp PPTase inh 79µM*.
Screening Cc1ccc(Cl)cc1NC(=O)c1oc2ccc(S(=O)(=O)N3CCC4(CC3)OCCO4)cc2c1C returned JMJD2A Tudor inh -8%, HP1b binding inh 27%, G9a block 8%[59 µM] and BAZ2B block 3%.
`COc1ccc(-c2[nH]c(-c3cc(OC)c4c(c3)OCO4)nc2-c2ccccc2)cc1` gave JMJD2A Tudor inh inconclusive, HP1b binding inh inconclusive, L3MBTL1 inh -17%, G9a block 40µM*, BAZ2B block inconclusive and Sfp PPTase inh 26%.
